# Among all 5,500 compounds or so, about 2,000 (36%) were called active. Roughly 18% stayed inconclusive and do not appear here. This is one part of the list. A number with no mark means an inactive call. Cut-off read from the data, not from the text of the source: active = normalized growth mostly below about 0.91 (no sharp cut-off); inconclusive = no clear call, values can overlap the other calls; inactive = mostly above about 0.92.
# Assay: chemical genetic growth profiling, strain panel (AID 1159580);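 note: tested at 20 µM; growth read once vehicle control cultures reached saturation at 30 °C; 1 = growth at the plate median or of vehicle wells; lower values mean less growth of the strain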
# Conditions: S. cerevisiae deletion strains, growth OD
smiles,measurement,setting,value
Oc1ccc2c3c1O[C@H]1c4oc5ccccc5c4C[C@@]4(O)C(C2)N(CC2CC2)CCC314 (stereo partly drawn),normalized growth,"locus YAL040C, strain CLN3, hits give low values",1.01
same,normalized growth,"locus YCL061C, strain MRC1 (second series), hits give low values",1
same,normalized growth,"locus YDR363W, strain ESC2, hits give low values",0.994
same,normalized growth,"locus YER002W, strain NOP16, hits give low values",0.988
same,normalized growth,"locus YJR075W, strain HOC1, hits give low values",0.99
same,normalized growth,"locus YMR307W, strain GAS1, hits give low values",0.988
same,normalized growth,"locus YNL175C, strain NOP13, hits give low values",1.01
same,normalized growth,"locus YNL197C, strain WHI3, hits give low values",1.01
same,normalized growth,"locus YNL224C, strain SQS1, hits give low values",1
same,normalized growth,"locus YNL322C, strain KRE1, hits give low values",0.993
same,normalized growth,"locus YOR083W, strain WHI5 (second series), hits give low values",1.01
same,normalized growth,"locus YPL055C, strain LGE1, hits give low values",0.975
O=S(=O)(Nc1cc(C(F)(F)F)ccc1F)c1cc(C(F)(F)F)ccc1Cl,normalized growth,"locus YAR019C, strain CDC15, hits give low values",0.942
same,normalized growth,"locus YBL105C, strain PKC1, hits give low values",0.947
same,normalized growth,"locus YBR135W, strain CKS1, hits give low values",0.937
same,normalized growth,"locus YBR136W, strain MEC1, hits give low values",0.943
same,normalized growth,"locus YBR160W, strain CDC28, hits give low values",0.931
same,normalized growth,"locus YDL017W, strain CDC7, hits give low values",0.944
same,normalized growth,"locus YDL028C, strain MPS1, hits give low values",0.941
same,normalized growth,"locus YDL101C, strain DUN1, hits give low values",0.969
same,normalized growth,"locus YDL108W, strain KIN28, hits give low values",0.949
same,normalized growth,"locus YDL132W, strain cdc53, hits give low values",0.945
same,normalized growth,"locus YDL214C, strain PRR2, hits give low values",0.905
same,normalized growth,"locus YDR052C, strain DBF4, hits give low values",0.957
same,normalized growth,"locus YDR054C, strain cdc34, hits give low values",0.94
same,normalized growth,"locus YDR226W, strain ADK1, hits give low values",0.95
same,normalized growth,"locus YDR477W, strain SNF1, hits give low values",0.917
same,normalized growth,"locus YER123W, strain YCK3, hits give low values",0.868
same,normalized growth,"locus YER133W, strain GLC7, hits give low values",0.923
same,normalized growth,"locus YFL009W, strain cdc4, hits give low values",0.939
same,normalized growth,"locus YFL029C, strain CAK1, hits give low values",0.941
same,normalized growth,"locus YFR003C, strain YPI1, hits give low values",0.946
same,normalized growth,"locus YFR019W, strain FAB1, hits give low values",0.894
same,normalized growth,"locus YFR028C, strain CDC14, hits give low values",0.939
same,normalized growth,"locus YGR040W, strain KSS1, hits give low values",0.905
same,normalized growth,"locus YGR052W, strain FMP48, hits give low values",0.831
same,normalized growth,"locus YGR092W, strain DBF2, hits give low values",0.82
same,normalized growth,"locus YHR030C, strain SLT2, hits give low values",0.644 (active)
same,normalized growth,"locus YHR079C, strain IRE1, hits give low values",0.824
same,normalized growth,"locus YHR082C, strain KSP1, hits give low values",0.771
same,normalized growth,"locus YHR205W, strain SCH9, hits give low values",0.887
same,normalized growth,"locus YIL147C, strain SLN1, hits give low values",0.95
same,normalized growth,"locus YJL095W, strain BCK1, hits give low values",0.886
same,normalized growth,"locus YJL128C, strain PBS2, hits give low values",0.911
same,normalized growth,"locus YJL157C, strain FAR1, hits give low values",0.904
same,normalized growth,"locus YJR016C, strain ILV3, hits give low values",0.941
same,normalized growth,"locus YJR066W, strain TOR1 (second series), hits give low values",0.904
same,normalized growth,"locus YJR066W, strain TOR1, hits give low values",0.82
same,normalized growth,"locus YKL048C, strain ELM1, hits give low values",0.852
same,normalized growth,"locus YKL067W, strain YNK1, hits give low values",0.905
same,normalized growth,"locus YKL101W, strain HSL1, hits give low values",0.88
same,normalized growth,"locus YKL193C, strain SDS22, hits give low values",0.938
same,normalized growth,"locus YKL203C, strain TOR2, hits give low values",0.933
same,normalized growth,"locus YLR113W, strain HOG1, hits give low values",0.715 (active)
same,normalized growth,"locus YLR133W, strain CKI1, hits give low values",0.902
same,normalized growth,"locus YLR403W, strain SFP1, hits give low values",0.902
same,normalized growth,"locus YML070W, strain DAK1, hits give low values",0.864
same,normalized growth,"locus YMR001C, strain CDC5, hits give low values",0.943
same,normalized growth,"locus YMR205C, strain PFK2 (second series), hits give low values",0.925
same,normalized growth,"locus YMR277W, strain FCP1, hits give low values",0.944
same,normalized growth,"locus YNL006W, strain LST8, hits give low values",0.936
same,normalized growth,"locus YNL020C, strain ARK1, hits give low values",0.882
same,normalized growth,"locus YNL161W, strain CBK1, hits give low values",0.939
same,normalized growth,"locus YNL183C, strain NPR1, hits give low values",0.808
same,normalized growth,"locus YNL207W, strain RIO2, hits give low values",0.937
same,normalized growth,"locus YNL222W, strain SSU72, hits give low values",0.938
same,normalized growth,"locus YNL307C, strain MCK1 (second series), hits give low values",0.861
same,normalized growth,"locus YOL078W, strain AVO1, hits give low values",0.935
same,normalized growth,"locus YOL136C, strain PFK27, hits give low values",0.858
same,normalized growth,"locus YOR061W, strain CKA2, hits give low values",0.908
same,normalized growth,"locus YOR119C, strain RIO1, hits give low values",0.951
same,normalized growth,"locus YOR231W, strain MKK1, hits give low values",0.817
same,normalized growth,"locus YOR329C, strain SCD5, hits give low values",0.947
same,normalized growth,"locus YPL031C, strain PHO85, hits give low values",0.881
same,normalized growth,"locus YPL153C, strain RAD53, hits give low values",0.867
same,normalized growth,"locus YPL204W, strain HRR25, hits give low values",0.876
same,normalized growth,"locus YPL209C, strain IPL1, hits give low values",0.935
same,normalized growth,"locus YPL256C, strain CLN2, hits give low values",0.694 (active)
same,normalized growth,"locus YPR025C, strain CCL1, hits give low values",0.937
same,normalized growth,"locus YPR106W, strain ISR1, hits give low values",0.929
same,normalized growth,"locus YPR111W, strain DBF20, hits give low values",0.925
same,normalized growth,"strain NNK1, hits give low values",0.934
same,normalized growth,"strain TSCII, hits give low values",0.941

# Source: PubChem BioAssay AID1159580 (chemical genetic matrix, 2015)
